PubChem BioAssay AID2156 (Johns Hopkins Ion Channel Center, 2009)
Screen size: about 310,000 compounds; about 3,400 (1.1%) were called active.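 The calls were made as follows: active = fluorescence ratio B-score at most minus 3 library SDs, with starting brightness B-score within 2 library SDs (cut at about -5.5 in these data); inactive = the rest, inconclusive results apart.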 Only a selection was taken, and actives are over-represented in it overall.

These compounds were tested against Potassium voltage-gated channel subfamily KQT member 2 (Rattus norvegicus) (UniProt O88943) (assay: rat KCNQ2 potassium channel inhibitors, primary screen, cell-based, CHO-K1, FluxOR thallium flux, B-score (AID 2156)). Settings: 20 min, at 10 µM; stronger effect = lower value.
Potassium voltage-gated channel subfamily KQT member 2 (Rattus norvegicus), sequence (O88943 whole entry, looked up): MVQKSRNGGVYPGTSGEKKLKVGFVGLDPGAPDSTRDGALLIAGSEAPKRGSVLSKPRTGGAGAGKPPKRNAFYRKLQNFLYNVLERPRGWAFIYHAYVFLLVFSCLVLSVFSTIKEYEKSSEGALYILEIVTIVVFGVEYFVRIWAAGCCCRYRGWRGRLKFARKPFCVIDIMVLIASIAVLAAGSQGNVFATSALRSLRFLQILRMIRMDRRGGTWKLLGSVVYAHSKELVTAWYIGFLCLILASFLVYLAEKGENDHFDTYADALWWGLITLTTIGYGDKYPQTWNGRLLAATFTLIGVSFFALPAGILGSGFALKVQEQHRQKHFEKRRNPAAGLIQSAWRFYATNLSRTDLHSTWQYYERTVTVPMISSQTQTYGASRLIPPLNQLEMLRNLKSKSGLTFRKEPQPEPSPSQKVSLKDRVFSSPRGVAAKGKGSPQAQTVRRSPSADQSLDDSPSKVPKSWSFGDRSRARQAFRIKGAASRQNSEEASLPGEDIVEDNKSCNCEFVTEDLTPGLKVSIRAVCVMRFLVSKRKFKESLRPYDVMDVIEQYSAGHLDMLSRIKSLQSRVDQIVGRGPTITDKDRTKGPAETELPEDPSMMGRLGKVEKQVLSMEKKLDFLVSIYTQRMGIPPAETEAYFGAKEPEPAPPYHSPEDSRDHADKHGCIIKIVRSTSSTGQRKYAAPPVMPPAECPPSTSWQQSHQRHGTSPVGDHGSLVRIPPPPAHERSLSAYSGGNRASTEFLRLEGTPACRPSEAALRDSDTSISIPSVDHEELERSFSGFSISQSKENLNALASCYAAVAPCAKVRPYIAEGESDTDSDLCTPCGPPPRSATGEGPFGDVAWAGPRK
For `O=C(Nc1ccccc1N1CCOCC1)c1csc2c1CCCC2`, the B-score was -4.47 (inactive).
In the case of `CCOc1ccc(NS(=O)(=O)c2ccc(C(=O)NCC(c3ccccc3OC)N3CCCC3)cc2)cc1` (stereo not drawn), the B-score is reported as -1.58 (inactive).
`CCc1ccccc1NC(=S)Nc1cc(OC)c(NC(=O)C(C)C)cc1OC` was tested, and the B-score was -0.92 (inactive).
`Cc1cccc(C(=O)OC(C)C(=O)NC2CCCc3ccccc32)c1O` (stereo not drawn) was tested, and the B-score was -7.78 (active).
In the case of `Cc1cc(NC(=O)C(C)N2C(=O)c3ccccc3S2(=O)=O)no1` (stereo not drawn), the B-score is reported as -0.8 (inactive).
In the case of `CCCCn1c(N)c(N(CC(C)C)C(=O)c2ccc(Br)o2)c(=O)[nH]c1=O`, the B-score is reported as “inactive”.
`COc1ccccc1C(=O)NC(CCSC)C(=O)NNC(=O)c1ccccc1C` (stereo not drawn) was tested, and the B-score was “inactive”.
In the case of `CCOC(=O)C1CCN(C(=O)Nc2ccc(C)c(Cl)c2)CC1`, the B-score is reported as “inactive”.
`COc1ccc(C(=O)N(Cc2ccccc2)c2ccc(C)cc2)cc1S(=O)(=O)N1CCOCC1` was tested, and the B-score was -0.58 (inactive).
`CCOC(=O)c1c(NC(=O)C2(C)Cc3ccccc3C(=O)O2)sc2c1CCCC2` (stereo not drawn) was tested, and the B-score was -5.8 (active).
In the case of `Fc1ccc2[nH]c3c(N4CCSCC4)ncnc3c2c1`, the B-score is reported as -10.1 (active).
With `Cc1ccc(NC(=O)C2CCCN2C(=O)OCc2ccccc2)cc1C` (stereo not drawn) the B-score was “inactive”.
With `CCOc1cc(-c2nc3cc(C)ccn3c2NCC2CCCO2)ccc1O` (stereo not drawn) the B-score was -5.56 (active).
In the case of `O=C(Nc1ccc(OC(F)(F)F)cc1)c1ccc2c(c1)no[n+]2[O-]`, the B-score is reported as “inactive”.
In the case of `CCCc1nc(SCC(=O)Nc2ccc(S(=O)(=O)N(C)C)cc2)c2ccccc2n1`, the B-score is reported as “inactive”.
With `Cc1ccc(OCCNC(=O)CCNS(=O)(=O)c2ccc(Br)cc2)cc1` the B-score was “inactive”.
`COc1ccc(CCN(C(=O)COc2ccccc2)c2nc(-c3ccccc3)cs2)cc1OC` was tested, and the B-score was -7.67 (active).
In the case of `O=C(COC(=O)c1ccccc1Br)Nc1nnc(-c2ccccc2)o1`, the B-score is reported as -0.06 (inactive).
In the case of `C=CCn1c(SCC(=O)NCC2CCCO2)nc2sc(C)c(C)c2c1=O` (stereo not drawn), the B-score is reported as “inactive”.
With `O=C(NCC1CCCO1)c1cc(-c2ccccc2)nc2ccccc12` (stereo not drawn) the B-score was “inactive”.
In the case of `Cc1cc(OCC(=O)Nc2c(C)n(C)n(-c3ccccc3)c2=O)ccc1[N+](=O)[O-]`, the B-score is reported as -0.54 (inactive).
`Cc1ccc2c(c1)N(C(=O)CCC(=O)N1CCc3ccccc3C1)CCO2` was tested, and the B-score was -5.74 (active).
For `Cc1cc(Cl)c2oc(C(=O)NC(C)c3ccncn3)c(C)c2c1` (stereo not drawn), the B-score was “inactive”.
In the case of `O=C(COc1coc(CN2CCN(c3ccccc3F)CC2)cc1=O)N1CCc2ccccc21`, the B-score is reported as “inactive”.
With `CCC[C@@H]1C[C@@]1(CCC)[C@@H](NC(=O)c1ccccc1)c1ccc(C(=O)OC)cc1` the B-score was -5.11 (inactive).
`COc1ccccc1NC(=O)C(C)OC(=O)CC1CCCC1` (stereo not drawn) was tested, and the B-score was -1 (inactive).
`CC(=O)c1c(C)[nH]c(C(=O)N2CCN(S(=O)(=O)c3ccc(F)c(F)c3)CC2)c1C` was tested, and the B-score was “inactive”.
In the case of `COc1ccccc1-n1ccnc(SCC(=O)NC2CCCCC2)c1=O`, the B-score is reported as “inactive”.
